Experimental data from PubChem BioAssay AID912 (National Center for Advancing Translational Sciences (NCATS), 2007).
“And” between values parts separate entries of the source, which are not always exact repeats. Identical values can stand only once. Screen size: about 70,000 compounds; about 470 (0.67%) were called active. Roughly 18% stayed inconclusive and do not appear here. Calls follow the shape of the full dose curve. What follows is part of a selection rich in actives, with near analogues and random picks from the rest.

Assay: qHTS Assay for Anthrax Lethal Toxin Internalization; also: nearly all actives have a fitted effect of over 50% in size
Conditions: Cells, FRET ratio (460/530); series mostly up to 40 µM; activity change, negative = inhibition: at the top concentration
% is scaled to controls: 0 for no effect and ±100 for the full control effect; potency is read from the fitted curve at half-maximal effect.

SMILES | activity change, negative = inhibition | Potency
C/C=C1\C(=O)C[C@@H]2[C@@H]3CCC4=CC(=O)CC[C@@]4(C)[C@H]3CC[C@@]12C | -8.2% (inactive) | 
CCOC(=O)c1sc(NC(=O)C(CC)Sc2nccn2C)nc1C (stereo not drawn) | -9.75% (inactive) | 
O=C(NCCc1ccc(Cl)cc1)C1CC(=O)N(C2CCCCC2)C1 (stereo not drawn) | 0.384% (inactive) | 
CCCCCCCCCCCC(=O)O[C@H](CC(=O)O)C[N+](C)(C)C | -25.3% (inactive) | 
CN(C)CCCn1c2ccccc2c2cnccc21 | -25.7% [at 8 µM] (inactive) | 
C=CCOC(=O)COCCC(C)C | 5.37% (inactive) | 
COc1ccc(NC(=O)C2CCCN(S(=O)(=O)c3cccc4cccnc34)C2)cc1OC (stereo not drawn) | -8.54% (inactive) | 
CO[C@H]1COC(=O)[C@@H](OCc2ccccc2)/C=C\[C@H](C)[C@@H](OC)COC(=O)[C@H](OCc2ccccc2)/C=C\[C@@H]1C | -4.42% [at 8 µM] (inactive) | 
O=C(O)c1ccc(C(=O)O)c2c(C(=O)O)ccc(C(=O)O)c12 | -1.24% [at 8 µM] (inactive) | 
CCOC(=O)c1[nH]c2ccc(OC)cc2c1NC(=O)N1CCOCC1 | -8.81% (inactive) | 
Nc1cc(OC(=O)c2ccccc2Br)nn1S(=O)(=O)c1ccccc1 |  | 10 µM (active)
Cc1cc(C(=O)O)ccc1[N+](=O)[O-] | -3.62% (inactive) | 
COC(=O)c1ccc(C(NC(=O)OCc2ccccc2)/C(C)=C/[C@@H](C)C(=O)NCc2cc(C)on2)cc1 (stereo partly drawn) | 0.057% (inactive) | 
Oc1ccc(O)c2c(O)cccc12 | -2.4% (inactive) | 
CCOC(=O)N/N=C1/C[C@@H](O)[C@@H](O)[C@@H]2[C@@H]3C(=O)N(CC)C(=O)[C@H]3CC[C@H]12 | 4.77% [at 8 µM] (inactive) | 
CC(N)=NCc1cccc(CN)c1 | 2.64% (inactive) | 
COc1ccc(-c2oc3cc(OC)ccc3c2C(=O)c2ccc(C#N)cc2)cc1 | 46.6% (inactive) | 
Cc1cccc(Br)c1 | -11.9% (inactive) | 
CC(C)CO/N=C1/C[C@@H](O)[C@@H](O)[C@@H]2[C@@H]3C(=O)N(C[C@@H]4CCCO4)C(=O)[C@H]3CC[C@@H]12 | 0.14% [at 8 µM] (inactive) | 
CC(C)C[C@H](NC(=O)NCCc1ccc(Cl)cc1)C(=O)O | 2.75% (inactive) | 
Cc1ncc(CC(=O)n2cc(C(=O)c3cc(Cl)ccc3O)cn2)s1 | -6.13% (inactive) | 

SMILES | activity change, negative = inhibition | Potency
C[C@@H]1/C=C\CC(=O)OC[C@H]2O[C@@H](C=C[C@@H]2O)[C@H](C)/C=C\CC(=O)OC[C@H]2O[C@H]1C=C[C@@H]2O | 0.461% [at 0.32 µM] (inactive) | 
CC1=C(C(=O)OCc2ccccc2)C(c2ccc(C(F)(F)F)cc2)NC(=O)N1CCCCCC(=O)O (stereo not drawn) | 10.5% (inactive) | 
S=c1c2[nH]cnc2ncn1CCSc1ncnc2nc[nH]c12 | -7.68% [at 8 µM] (inactive) | 
Cc1cccc(C(=O)O)c1 | 4.72% (inactive) | 
COC(=O)C1(Cc2ccccc2)C=C2C(=C(C)C(=O)C2C)CN1 (stereo not drawn) | -3.34% (inactive) | 
CSc1nnc2c(n1)OC(c1cn(C)c3ccccc13)N(C(C)=O)c1ccccc1-2 (stereo not drawn) | -13.1% (inactive) | 
N#Cc1cccc(-c2nc3cnc(N4CCNCC4)nc3n(C3CC3)c2=O)c1 | -3.15% (inactive) | 
CS(=O)(=O)N1CCC2(CC1)CN(c1ccncc1)C2 | 3.25% (inactive) | 
O=C(Cl)c1ccc([N+](=O)[O-])cc1 | -9.99% (inactive) | 
CS(=O)(=O)N1CCC2(CC1)CN(Cc1ccccc1)C2 | -10.8% (inactive) | 
COc1cccc([C@H]2Oc3ccc(OC)cc3/C(=N\OCC[C@@H]3C=C[C@H](OC(C)=O)[C@H](COC(C)=O)O3)[C@@H]2O)c1 | -2.18% [at 8 µM] (inactive) | 
C[C@@H](c1ccccc1)N1C(=O)[C@H]2[C@H]3[C@H](O)[C@H](O)C/C(=N/OC[C@@H](O)COCc4ccco4)[C@@H]3CC[C@@H]2C1=O | 0.141% [at 8 µM] (inactive) | 
CCOC(=O)c1nc(N)sc1C(=O)OCC | 0.0428% (inactive) | 
CCOC(=O)N1CCC(NC(=O)COc2cc(=O)n(C)c3ccccc23)CC1 | 4.09% (inactive) | 
COC(=O)[C@@]1(C)C=C[C@@H](Cc2ccccc2)N1C(C)=O | -17% (inactive) | 
NS(=O)(=O)c1cc(C(=O)O)c(Cl)c([N+](=O)[O-])c1Cl | -7.65% [at 8 µM] (inactive) | 
C=CCOC(=O)C(C(C)=O)C(NC(=O)OC)c1ccccc1 (stereo not drawn) | -6.02% [at 8 µM] (inactive) | 
C#CCC(C(=O)OC)(C(=O)OC)C(C[N+](=O)[O-])c1ccccc1 (stereo not drawn) | 2.17% [at 8 µM] (inactive) | 
CC(C)CSC[C@@H]1O[C@H](n2cnc3c(N)nccc32)[C@H](O)[C@@H]1O | -14.1% [at 8 µM] (inactive) | 
CC1(C)Cc2ccccc2-c2nc(CN3CCOCC3)[nH]c(=O)c21 | -0.761% (inactive) | 
CO/N=C\[C@@H](C)[C@H](OCc1ccccc1)C(C)C | 1.89% [at 1.6 µM] (inactive) | 

SMILES | activity change, negative = inhibition | Potency
O=C(Cl)c1ccccc1[N+](=O)[O-] | -11.9% (inactive) | 
CN(CCCNC(=O)CN1C(=O)CC(C)(C)S(=O)(=O)c2ccccc21)C1CCCCC1 | -15% (inactive) | 
Cc1ccnc(N)c1 | -11.7% (inactive) | 
Cc1ccccc1OCC(=O)Nc1ccc(N2CCN(C(=O)C(C)C)CC2)c(Cl)c1 |  | 12.6 µM (active)
CC(C)(O)/C=C\C(=O)[C@](C)(O)[C@H]1[C@H](O)C[C@]2(C)[C@@H]3CC=C4[C@@H](C=C(O)C(=O)C4(C)C)[C@]3(C)C(=O)C[C@@]12C |  | 0.0316 µM (active)
Cc1cc(C)cc(C#CC2C=CC(Oc3ccc(C4CCCC4)cc3)C(CO)O2)c1 (stereo not drawn) | -16.6% [at 8 µM] (inactive) | 
Cc1ccccc1S(=O)(=O)Cc1ccc(C(=O)NCCN2CCCCC2C)o1 (stereo not drawn) | -12.4% (inactive) | 
O=C1OCCC=C1[C@@H](O)CCc1ccccc1 | -3.54% [at 1.6 µM] (inactive) | 
Cc1cc(N2CCCCC2)nc2ccc(Cc3ccc4nc(N5CCCCC5)cc(C)c4c3)cc12 | 3.79% [at 8 µM] (inactive) | 
c1ccc(CN2CC[C@@]3(CCCNC3)C2)cc1 |  | 10 µM (active)
COC(=O)[C@@H]1CC[C@H](C)[C@@H](c2ccc(C)cc2)N1C(=O)c1ccc(/C=N\O[C@@H](C)c2cn([C@H](CO)Cc3ccccc3)nn2)cc1 | 5.23% [at 8 µM] (inactive) | 
Cc1ccc(S(=O)(=O)NC(=O)NN2C[C@H]3CCC[C@@H]3C2)cc1 | -1.11% [at 3.58 µM] (inactive) | 
O=C(Nc1ccncc1)c1cc2ccccc2o1 | -5.1% (inactive) | 
Cc1ccc2oc(=O)ccc2c1 | -13.3% (inactive) | 
C[C@]1(C(=O)NCCc2c[nH]c3ccccc23)C=C[C@@H](Cc2ccccc2)N1C(=O)c1ccccc1 | 1.11% (inactive) | 
COC(=O)[C@H]1C[C@@H]1[C@H](NC(=O)Oc1ccc(F)cc1)c1ccccc1 | -6.54% (inactive) | 
C1CCC2OC2C1 (stereo not drawn) | -1.8% (inactive) | 
CC(C(=O)O)N1C(=O)c2cccc3cccc1c23 (stereo not drawn) | -8.16% (inactive) | 
COC(=O)C1=C(C)N(Cc2ccccc2)C2=C3C(=O)N(c4ccccc4)C(=O)C3[C@@](O)(C(=O)OC)C(=O)N2C1c1ccccc1 (stereo partly drawn) | -8.4% [at 8 µM] (inactive) and -8.22% [at 8 µM] (inactive) | 
CCCNC(=O)OC[C@@H]1O[C@H](c2ccccc2)C=C[C@@H]1Oc1ccc(OC)cc1 | -2.83% [at 8 µM] (inactive) | 
O=P(c1cccs1)(c1cccs1)c1cccs1 | 5.29% (inactive) | 

SMILES | activity change, negative = inhibition | Potency
Cc1nn(Cc2ccc(Cl)c(Cl)c2)c(C)c1NC(=O)c1cc(C2CC2)on1 | -30.6% (inactive) | 
CC(=O)/C(C)=N\O | -14.4% (inactive) | 
Cc1sc2c(c1C)c(=O)n(-c1ccccc1)c1nncn21 | 6.99% (inactive) | 
CC(=O)OCC1OC(C#CCCCc2ccccc2)C=CC1OC(C)=O (stereo not drawn) | -3.55% [at 8 µM] (inactive) | 
CC(=O)Oc1ccc(C(=O)Nc2nccs2)cc1 | 0.315% (inactive) | 
CCOC(=O)C1Cn2c(nc3c(c2=O)C(C)(CC)Cc2ccccc2-3)S1 (stereo not drawn) |  | 6.31 µM (active)
COCCn1c(=O)c(-c2cc(F)cc(F)c2)nc2cncnc21 | 3.07% (inactive) | 
CO[C@H]1COC(=O)[C@@H](C)NC(=O)C/C=C\[C@@H](C)[C@H](OC)COC(=O)C/C=C\[C@@H]1C | 5.17% [at 8 µM] (inactive) | 
CC1(C)OC(C(O)(c2ccccc2)c2ccccc2)C(C(O)(c2ccccc2)c2ccccc2)O1 (stereo not drawn) | -5.79% [at 8 µM] (inactive) | 
N#CCCn1c(=O)c(-c2cc(F)cc(F)c2)nc2cnc(Oc3ccccc3)nc21 | -8.39% (inactive) | 
COc1ccc(N2C(=O)c3cccc4cccc(c34)C2=O)nn1 |  | 7.94 µM (active)
COC(=O)C1(C)C=CC2(CCCCC2)N1C(C)=O (stereo not drawn) | 5.36% (inactive) | 
FC(F)(F)c1ccccc1-c1cc(NCc2ccccc2)ncn1 | 18.2% (inactive) | 
CN(C)CCSS(=O)(=O)O | -2.2% [at 8 µM] (inactive) | 
COc1ccccc1N1CCN(C[C@@H]2CN3C(=O)N(C)c4ccccc4C3=N2)CC1 | inactive | 
O=C(COc1ccc2oc3c(c2c1)CCCC3)Nc1ccccn1 | -10.7% (inactive) | 
Cc1c(NC(=O)Nc2ccccc2Cl)sc(=S)n1C | -4.94% (inactive) | 
CC(C)(C)c1ccc(OC2C=CC(C#Cc3ccccc3)OC2CO)cc1 (stereo not drawn) | -3.38% [at 8 µM] (inactive) | 
COc1cccc(-c2cc(NCCc3c[nH]c4ccc(OC)cc34)ncn2)c1 |  | 10 µM (active)
CC(C)(C)[Si](OCC[C@@H]1C[C@@]1(C)[C@@H](NP(=O)(c1ccccc1)c1ccccc1)c1ccccc1)(c1ccccc1)c1ccccc1 | -12% (inactive) | 
